Screening data deposited in PubChem BioAssay by National Center for Advancing Translational Sciences (NCATS).
HCV inhibitor – HCV inhibition | Huh7.5.1 HCVcc-Cre infection, luciferase reporter, 44 h | 340,000 tested, 3.4% active | Potency, µM (doses to about 41.8 µM), for the others: at the top dose activity change, negative = inhibition, usual class: inhibitors; active = well fitted inhibition curve with a large enough effect; inconclusive = small, poorly fitted or top-dose-only effect, or another doubt; inactive = no such curve, though single readings can be large or run the other way; also: potency is read from the fitted curve at half-maximal effect; % is scaled to controls: 0 for no effect and ±100 for the full control effect
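Cells seeded at 1,000/well and cultured 4 h, then compounds added followed by HCVcc-Cre virus (~0.5 moi). After 44 h further culture, luciferase substrate was added, plates held 15 min at room temperature, and luminescence read for 15 sec.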
MARV entry inh – Marburg virus entry inhibition. Potency, µM (highest dose often 37.8 µM), for the others: at the highest dose activity change, negative = inhibition, hits mostly inhibitors. Marburg virus pseudotyped entry inhibition, cell reporter. 300,000 tested, 1.8% active; calls by dose curve; tested in HEK293 cells; also: potency is read from the fitted curve at half-maximal effect; % is scaled to controls: 0 for no effect and ±100 for the full control effect
FMDV antiviral – blocks foot and mouth disease virus. FMDV antiviral cell-based qHTS. Potency, µM (highest dose often 57.9 µM), inactives show at the top dose activity change, negative = inhibition, most hits filed as inhibitors. 410,000 tested, 1.2% active; calls by dose curve; tested in HEK293T cells; also: read-out not given here; potency is read from the fitted curve at half-maximal effect; % is scaled to controls: 0 for no effect and ±100 for the full control effect; nearly all actives have a fitted effect of over 45% in size
HCMV inh – inhibitors of human cytomegalovirus. HFF cells, HCMV-luciferase reporter, 72 h; hits give low values. activity change, negative = inhibition, % at 57.5 µM. 410,000 tested, 4.5% active. AID 1259415; in the data active = activity change below about -60%; inconclusive = no clear call, values can overlap the other calls; inactive = above about -39%; also: % is scaled to controls: 0 for no effect and ±100 for the full control effect
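Two compound doses tested in HFFs infected with HCMV-luciferase, MOI 1 PFU/cell, 72 h at 37C. Lysate luminescence read with OneGlo; data normalized against buffer-only and 10uM Salinomycin inhibitor controls.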
LASV entry inh – blocks Lassa virus binding to or entry into cells; 300,000 tested, 1.2% active; AID 540256; Potency, µM (top dose mostly 37.9 µM), for inactives: at the highest dose activity change, negative = inhibition, usual class: inhibitors; Lassa virus pseudotype entry inhibition, cell reporter; calls by dose curve; tested in HEK293 cells; also: potency is read from the fitted curve at half-maximal effect; % is scaled to controls: 0 for no effect and ±100 for the full control effect; nearly all actives have a fitted effect of over 50% in size
SARS PLP yeast – blocks SARS-CoV papain-like protease in a yeast assay; S. cerevisiae expressing SARS-CoV PLpro, growth rescue; Potency, µM (top dose mostly 32.9 µM), for the others: top-dose activity, positive = growth rescue, usual class: activators; 330,000 tested, 0.19% active; calls by dose curve; also: potency is read from the fitted curve at half-maximal effect; 0% is about no effect; nearly all actives have a fitted effect of over 55% in size
An asterisk follows results filed as active; ? = inconclusive; nt = no result shown; [ ] = another dose, or the depositor's remark. Sampled rows, rich in hits. Any-hit rate of the full collection: about 8%.

SMILES | HCV inhibitor | MARV entry inh | FMDV antiviral | HCMV inh | LASV entry inh | SARS PLP yeast
COc1ccccc1NC(=O)Cn1nnc(-c2ccccc2NC(=O)c2ccco2)n1 | ? | -28% | ? | -3 | ? | 8%
CCSc1nsc(NC(=O)Nc2cccc(OC)c2)n1 | -18% | 11µM* | -26% | ? | ? | -2%
Cc1nnc(Oc2ccc([N+](=O)[O-])cc2)c2ccccc12 | -2% | nt | 43% | -96* | nt | 2%
COc1ccc(NC(=O)C#Cc2ccccc2)cc1OC | ? | ? | 12% | -88* | -9%[46.1 µM] | -8%
O=c1c2cc([N+](=O)[O-])ccc2nc2n1CCCC2 | 0% | ? | -7% | -65* | ? | -1%
COc1ccccc1N1CCN(C(CNC(=O)C(=O)NCCc2ccccc2)c2cccnc2)CC1 (stereo not given) | nt | nt | 25µM* | -40 | -28%[46.1 µM] | nt
O=C(NCc1ccc(Cl)cc1)N1CCN(Cc2ccccc2)CC1 | ? | nt | -9% | -93* | nt | 4%
CCc1ccc(NC(=O)N(Cc2cn(CC)c3ccccc23)C2CCCCC2)cc1 | nt | ? | 60% | -104* | ? | nt
CC(=C/c1ccccc1)/C=N/NC(=O)c1ccccn1 | 1% | ? | ? | 7 | ? | -4%
Cc1oc(=O)c(NC(=O)c2ccccc2)cc1C(=O)c1ccccc1 | -19% | 2% | -22% | 118 | ? | -29%
O=S(=O)(c1ccc(SCCOc2ccccc2)nc1)N1CCCC1 | ? | nt | -24% | -9 | nt | 0%
C=CCC[C@@H](Cc1ccc(F)cc1)C(=O)OC[C@@H](NC(=O)[C@@H](CC=C)CC(=O)N[C@@H](CO)Cc1ccccc1)C(C)(C)C | 5% | nt | ? | -16 | nt | -7%
COc1ccccc1CNc1cccc(C)n1 | nt | nt | -3% | -39 | nt | nt
COc1ccc(C(=O)NNC(=O)CSc2nnnn2-c2cc(OC)cc(OC)c2)cc1 | 11µM* | 15% | -1% | 8 | 12% | 2%
C[C@H](CO)N1C[C@H](C)[C@@H](CN(C)C(=O)NC2CCCCC2)Oc2c(NC(=O)Nc3ccccc3)cccc2C1=O | ? | nt | 25% | -34 | nt | 5%
CCN(C(=O)c1ccc2c(c1)N(Cc1cccc(Cl)c1)C(=O)c1ccccc1S2=O)c1ccccc1 (stereo not given) | nt | nt | -8% | -40 | -29%[46.1 µM] | nt
CC(C)c1cc(Br)ccc1OCCN1C(=O)NC(C)(C)C1=O | -1% | nt | -12% | -61* | nt | 0%
CCOC(=O)C1=CN(Cc2cccc(F)c2)S(=O)(=O)N(CC)C1c1ccc2ccccc2c1 (stereo not given) | -27% | nt | -16% | -1 | nt | -2%
CC(=O)OCC#CCSc1nnc(-c2cccc(Br)c2)o1 | nt | -11%[46.1 µM] | 16% | -9 | -1%[46.1 µM] | nt
COc1ccc(CN2CCOc3c(cc(-c4cccc(OC)n4)cc3OC)C2)c(O)c1 | nt | nt | -2% | nt | nt | nt
CCCCN1/C(=C/c2ccc3ccccc3[n+]2CC)Sc2ccccc21 | 8.9µM* | 5.6µM* | 20µM* | nt | 2.2µM* | -5%
O=C(COc1ccccc1)Nc1nc2c(s1)CCCC2 | -24% | 6.3µM* | 44% | 15 | ? | -2%
COc1ccccc1C1OC(c2cccc([N+](=O)[O-])c2)=NN1C(C)=O (stereo not given) | 4% | -13%[46.1 µM] | -22% | ? | 8% | -2%
Cc1ccc2nc(C(F)(F)F)c(C#N)c(N)c2c1 | 25µM* | -20% | -26% | -107* | 0% | -10%
S=c1[nH]nc(C2CCCCC2)n1/N=C/c1ccncc1 | 8% | 0%[46.1 µM] | -14% | -88* | 1% | 0%
SMILES | HCV inhibitor | MARV entry inh | FMDV antiviral | HCMV inh | LASV entry inh | SARS PLP yeast
COC(=O)C1=C(c2ccccc2OCc2ccccc2)C[C@@H]2CC[C@H]1N2C(=O)NCc1ccc(N(C)C)cc1 | ? | nt | -18% | ? | nt | 5%
CCC(=O)N1CCc2cc(Br)cc(S(=O)(=O)NCCN3CCCCC3CC)c21 (stereo not given) | 2.5µM* | ? | 39% | 22 | 15% | 0%
CCN(C(=O)Cn1cnc2onc(-c3ccc(F)cc3)c2c1=O)c1cc(C)ccc1C | nt | nt | -15% | 10 | 24%[46.1 µM] | nt
O=C(c1cc2nc(-c3ccccc3)cc(-c3ccccc3)n2n1)N1CCCC1 | ? | ? | 45% | 1 | -17%[46.1 µM] | 13%
Nc1c(C(=O)O)sc2nc3c(cc12)CCCC3 | 12% | nt | -4% | -5 | nt | 1%
COC(=O)[C@@]1(Sc2ccc(OC)cc2)CC(=O)N(c2ccc(OC)cc2)[C@@H]1c1ccc(OC(C)C)c(OC)c1 | nt | nt | nt | -5 | nt | nt
CCC/C(O)=C1\C(=O)CC(C)(C)CC1=Nc1ccc(OC)cc1OC | -11% | 2µM* | 0% | 21 | -24% | 2%
FC(F)(F)c1cccc(N2CCN(C(=S)NC3CCCC3)CC2)c1 | 32µM* | ? | 20µM* | -29 | -26% | -12%
O=C(CSc1ccc(-c2nc3ccccc3[nH]2)cn1)Nc1ccc(S(=O)(=O)N2CCCC2)cc1 | -13% | 24% | -1% | -26 | -1% | 3%
Cc1oc(-c2ccccc2Cl)nc1CSCC(=O)NC1CCCC1 | -12% | -13%[46.1 µM] | -14% | -75* | -13% | -14%
CCOc1ccc(CCNC(=O)c2c(C)oc3ncn(CC(C)C)c(=O)c23)cc1 | nt | nt | -9% | 0 | 9%[46.1 µM] | nt
Cc1ccc(N2C(=O)C[C@H](Cn3nc(C)cc3C)C2=O)cc1 | nt | -1% | nt | nt | nt | nt
Cc1ccc2c(c1)C(c1ccc(F)cc1)N(C(=O)c1ccc(S(=O)(=O)N(C)C)cc1)CC(=O)N2 (stereo not given) | -12% | nt | 0% | nt | nt | 2%
O=C(C1CC1)N1CCN(c2ccnc3cc(Cl)ccc23)CC1 | 6% | 2% | -14% | ? | 1% | 1%
O=C(CCN1C(=O)/C(=C/c2ccccc2Cl)SC1=S)N1CCCC1 | ? | -15%[46.1 µM] | ? | -21 | 0% | 2%
CCOC(=O)c1c(C)n(-c2ccc(C)cc2)c2c(C(C(C)=O)C(=O)O)c(Br)c(O)c(O)c12 (stereo not given) | 11µM* | -29% | 0% | ? | ? | -13%
CCOC(=O)[C@]12Cc3cc(C)ccc3[C@H]1N(C(C)C)C(=O)c1ccccc12 | nt | nt | 10µM* | -98* | nt | nt
CCc1ccc(-n2nc(CO)c(C(=O)NCCCCc3ccccc3)n2)cc1 | nt | 13%[46.1 µM] | 5% | -24 | 8%[46.1 µM] | nt
